Screens as filed in PubChem BioAssay.
D3 antag: D3 dopamine receptor (human) antagonism | P35462 | D3R cells, DiscoveRx beta-arrestin luminescence, antagonist mode; active compounds read low | max response, negative = inhibition, % | actives 2.5% (n = 360,000) | AID 652054; in the data active means max response below about -50%; inconclusive means no clear call, values can overlap the other calls
Target sequence (P35462 whole entry, looked up): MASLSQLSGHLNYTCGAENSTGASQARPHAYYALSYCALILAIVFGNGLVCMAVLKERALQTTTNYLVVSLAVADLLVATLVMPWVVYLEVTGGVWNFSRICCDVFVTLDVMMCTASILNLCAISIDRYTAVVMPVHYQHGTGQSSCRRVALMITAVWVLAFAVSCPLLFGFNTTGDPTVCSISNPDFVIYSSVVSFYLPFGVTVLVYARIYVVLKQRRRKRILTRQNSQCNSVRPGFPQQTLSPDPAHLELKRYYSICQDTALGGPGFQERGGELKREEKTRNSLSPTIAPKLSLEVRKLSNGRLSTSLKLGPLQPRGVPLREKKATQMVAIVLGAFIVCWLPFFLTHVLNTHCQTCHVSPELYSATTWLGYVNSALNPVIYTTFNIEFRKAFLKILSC
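Cells expressing the human receptor were seeded at 1500 cells/well, incubated overnight at 37 degrees C in 5% CO2, then exposed to library compounds with dopamine controls for 90 minutes at 37 degrees C before luminescent detection.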
IL1B secr inh: inhibitors of inflammasome signaling (IL-1 beta secretion); THP-1 LPS/ATP IL-1B secretion, AlphaLISA, 16 h; active compounds read low; activity change, % at 57.5 µM; actives 4.7% (n = 360,000); in the data active means activity change below about -50%; inconclusive means mostly about -30% to -49%
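Secreted IL-1B measured by AlphaLISA bead assay after 16 h compound exposure of THP-1 cells; compounds (final up to 57.5 uM) added 1 h before LPS (250 ng/mL) and ATP (1.25 mM) stimulation; lower signal means less secretion.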
DT40 TDP1 CPT: growth inhibition of DT40 Tdp1-/-;hTDP1 cells with camptothecin (screen for TDP1 inhibitors); Potency, µM (highest dose often 46.2 µM), usual class: inhibitors; actives 12% (n = 420,000); chicken DT40 Tdp1-/-;hTDP1 cells + 20 nM CPT, ATP luminescence, 48 h; further: nearly all actives have a fitted effect of over 55% in size
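Cell growth measured by CellTiter-Glo luminescence after a minimum 48 h, 37 C compound exposure with 20 nM CPT in Tdp1-knockout DT40 cells stably expressing hTDP1, seeded 400/well; qHTS titration format.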
DRD3 agonist: agonists of human D3 dopamine receptor; actives 0.58% (n = 410,000); AID 652048; D3R DiscoveRx beta-arrestin cells, luminescence, 90 min; max activation, %; P35462; in the data active means max activation above about 30%
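Cells at 1500/well, incubated overnight, then treated with pinned compounds (dopamine as control) for 90 min at 37 degrees C. DiscoveRx reagent added for 30 - 60 minutes at room temperature; luminescence read.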
TDP1 cell noCPT: qHTS for Inhibitors of human tyrosyl-DNA phosphodiesterase 1 (TDP1): qHTS in cells in absence of CPT | DT40 Tdp1-/- hTDP1 cells, no CPT, ATP luminescence, 48 h | Potency, µM (top dose mostly 46.2 µM), hits mostly inhibitors | actives 15% (n = 420,000) | AID 686978, 2013; further: nearly all actives have a fitted effect of over 55% in size
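Stably hTDP1-transfected Tdp1-null chicken DT40 cells were treated with library compounds minus camptothecin and grown for at least 48 hr at 37 °C, after which cellular ATP was quantified by luminescence.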
ClpP mod: qHTS Assay for Activators of ClpP. ATP-dependent Clp protease proteolytic subunit (Bacillus subtilis (strain 168)), P80244. purified B. subtilis ClpP, FRET peptide cleavage, 20 min. Potency, µM (doses to about 57.5 µM). actives 1.9% (n = 340,000). AID 651965, 2013; active means well fitted falling curve with a large enough effect; inconclusive means small, poorly fitted or top-dose-only effect; inactive means no such curve, though single readings can be large or run the other way; further: the source files actives as falling curves though it sought activators and does not explain the sign; nearly all actives have a fitted effect of over 65% in size
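Buffer: 100 mM Tris/HCl pH8, 100 mM KCl, 0.05% low protease BSA, 2.5% glycerol, 0.01% Tween-20. ClpP 10 microg/mL final; 20 min RT; delta FRET normalized to ADEP and DMSO controls.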
A number is an active result; ! = a repeat was not active. Hits are enriched below; roughly 21% of the tested compounds scored in any of these assays. Unless noted, the call rests on the fitted dose curve; in most records, active means well fitted inhibition curve with a large enough effect; inconclusive means small, poorly fitted or top-dose-only effect; inactive means flat fitted curve, though single readings scatter.

Screening CCOC(=O)C1(c2ccccc2)Oc2ccccc2C(c2ccc(OC)cc2)=C1C(=O)OC (stereo unspecified) returned D3 antag inactive, IL1B secr inh inactive, DT40 TDP1 CPT inconclusive, DRD3 agonist inactive, TDP1 cell noCPT inconclusive and ClpP mod inactive.
`COc1cccc(C2CCN(CC(=O)Nc3cc(Cl)ccc3OC)CC2O)c1` (stereo unspecified) gave D3 antag inactive, IL1B secr inh inactive, DT40 TDP1 CPT inactive, DRD3 agonist inactive, TDP1 cell noCPT inactive and ClpP mod inactive.
For CN(C(=O)c1ccco1)C1(c2ccccc2Cl)CCCCC1=O (stereo unspecified) the results were D3 antag -53, IL1B secr inh inactive, DT40 TDP1 CPT inactive, DRD3 agonist inactive, TDP1 cell noCPT inactive and ClpP mod inactive.
Screening CN(Cc1ccc(OC(F)F)cc1)C(=O)c1ccccc1Sc1ccccc1C#N returned D3 antag inactive, IL1B secr inh inconclusive, DT40 TDP1 CPT inconclusive, DRD3 agonist inactive, TDP1 cell noCPT inconclusive and ClpP mod inactive.
For COc1ccc(C(=O)O)cc1OC the results were D3 antag inactive, IL1B secr inh inactive, DT40 TDP1 CPT inactive, DRD3 agonist inactive, TDP1 cell noCPT inactive and ClpP mod inactive.
CN(CC=CCN(C)P(=S)(N1CC1)N1CC1)P(=S)(N1CC1)N1CC1 was read as D3 antag inactive, IL1B secr inh inactive, DT40 TDP1 CPT 1.6µM, DRD3 agonist inactive, TDP1 cell noCPT 1.8µM and ClpP mod inactive.
`CCCCn1c(NC(=O)c2ccco2)c(C(=O)OCC)c2nc3ccccc3nc21` gave D3 antag inactive, IL1B secr inh inconclusive, DT40 TDP1 CPT 9.2µM, DRD3 agonist inactive, TDP1 cell noCPT 4.6µM and ClpP mod inconclusive.
Screening O=C(Cn1c(=O)c(C(F)(F)F)nc2ccccc21)N1CCC2(CC1)OCCO2 returned D3 antag inactive, IL1B secr inh inactive, DT40 TDP1 CPT inactive, DRD3 agonist inactive, TDP1 cell noCPT inactive and ClpP mod inactive.
For CCCn1c(C(=O)c2ccc(OC)cc2)nc2ccccc21 the results were D3 antag inactive, IL1B secr inh inconclusive, DT40 TDP1 CPT inconclusive, DRD3 agonist inactive, TDP1 cell noCPT inconclusive and ClpP mod inactive.
`O=C(Cn1c(=O)nc(-c2ccccc2)c2cc(Cl)ccc21)NCc1ccccc1` gave DT40 TDP1 CPT 7.3µM, DRD3 agonist 32, TDP1 cell noCPT 16µM and ClpP mod inactive.
Screening Cc1ccc(-c2n[nH]c(=S)n2-c2ccccc2)cc1 returned D3 antag inactive, IL1B secr inh inactive, DT40 TDP1 CPT 14µM!, DRD3 agonist inactive, TDP1 cell noCPT inconclusive and ClpP mod inconclusive.
Screening O=C(OC1CCN(CCCl)CC1)C(c1ccccc1)c1ccccc1 returned D3 antag -95, IL1B secr inh -71, DT40 TDP1 CPT 16µM, DRD3 agonist inactive, TDP1 cell noCPT inconclusive and ClpP mod inactive.
For O=C1CC(=O)N(c2ccc(Cl)cc2Cl)C(=O)N1 the results were D3 antag inactive, IL1B secr inh inactive, DT40 TDP1 CPT inactive, DRD3 agonist inactive, TDP1 cell noCPT inactive and ClpP mod inactive.
